Tg IFNy HTS – T. gondii growth inhibition under IFN-gamma. Toxoplasma gondii growth in IFN-gamma-treated host cells; active compounds read low. hit rate 3.8% among 69,000. activity change, negative = inhibition, % (no concentration beside the values); in the data active means activity change below about -70%, passing the limit was not always enough;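 further: host cells are HeLa cells infected with Toxoplasma gondii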
A number is an active result; 0 = inactive. The sample as a whole holds a higher share of hits than the screen did.

SMILES	Tg IFNy HTS
Cc1ccc(-c2ccc(-c3ccn[nH]3)cc2)c(N)n1	-81
FC(F)(F)Oc1ccc(C2=NCCc3sccc32)cc1	0
Cc1cc(C(=O)Nc2ccc(S(N)(=O)=O)cc2)no1	-87
COc1cc(Cl)ccc1C(=O)NCC1CCCN(C)C1 (stereo unspecified)	0
CCc1ncc2c(n1)CN(C(=O)CCn1cnc3ccccc3c1=O)C2	0
CCCN1C(=O)CCc2cc(NS(=O)(=O)c3ccccc3C(F)(F)F)ccc21	0
Cc1cccc(-c2nnc(-c3nc(N4CCCCC4C)c4ccccc4n3)o2)c1 (stereo unspecified)	0
Clc1ccc(-c2nc(NC3CCCCCC3)c3ccccc3n2)cc1	0
Cn1cnc2c(NCc3ccccc3)nc(C3CCN(S(C)(=O)=O)CC3)cc21	0
Cn1c(N)c(Sc2nc3ccccc3s2)c(=O)[nH]c1=O	0
O=C(Cn1c(=O)cc(-c2nc(C3CC3)no2)c2ccccc21)NCCC1=CCCCC1	-84
Cn1cc(CN2C[C@H]3CCCO[C@H]3[C@H](NS(C)(=O)=O)C2)cn1	0
CN1CCN2c3ccccc3Cc3ccccc3C2C1 (stereo unspecified)	0
O=C(NC1CCc2[nH]ncc2C1)c1cccc(CC2CCNCC2)c1 (stereo unspecified)	0
O=C(Nc1ccc(N2CCOCC2)c(F)c1)c1ccnc(N2CCOCC2)c1	0
Cn1ccc2c(-c3ccccc3C(N)=O)ccnc21	0
C[C@H](CO)N1C[C@H](C)[C@H](CN(C)C(=O)c2cc(-c3ccccc3)on2)OCc2cnnn2CCCC1=O	-76
COc1ccc(C(=O)N(Cc2cccc(OC)c2)C2(C(=O)NCc3ccccc3)CCN(C(C)=O)CC2)cc1	-83.4
CN(C)C(=O)c1ccc2nnc3ncn(C4CCCC4)c3c2c1	0
CN(C)c1nc(-c2ccccc2)nc(Nc2ccc(Cl)cc2Cl)c1C#N	0
CC(C)Cc1cc(C(=O)N2CCn3cncc3C2)nc(=O)[nH]1	0
COc1cc2cc(CNc3ccc(N4CCN(C)CC4)cc3)c(=O)[nH]c2cc1OC	0
CCN1CCN(CC2(O)CCCN(CCCc3ccccc3)C2=O)CC1 (stereo unspecified)	0
Cc1cc(=O)[nH]c(SCC(=O)Nc2ccc(N3CCOCC3)c(Cl)c2)n1	0
FC(F)(F)c1ccc(-c2nnc(COc3ccccc3Cl)o2)cc1	0
SMILES	Tg IFNy HTS
Cc1ccccc1NC(=O)Cn1ncc2c(N3CCN(c4ccccc4)CC3)ncnc21	0
Cc1ccc(C)n1C(Cc1c[nH]c2ccccc12)C(=O)O (stereo unspecified)	0
Cc1onc(-c2c(F)cccc2Cl)c1-c1nnc(-c2ccc(C(F)(F)F)cc2)o1	-98.9
O=C(C1CN(S(=O)(=O)c2ccccc2)CC12CCOCC2)N1CCCC1 (stereo unspecified)	0
CC1(C)NC(=O)N(CCCC(=O)O)C1=O	0
CCOc1ccc(NC(=O)C(=O)NCCc2sc(-c3ccccc3)nc2C)cc1	0
CCC(=O)Nc1ccc(NC(=O)c2ccnnc2)cc1Cl	0
Cc1ccc2[nH]c(=O)c(-c3nc(-c4ccc(F)c(F)c4)no3)c(O)c2c1	0
O=C1c2ccccc2C(=O)N1CN1CCC(O)(c2ccc(Cl)cc2)CC1	0
CC(C)COC1C2CCC1N(C(=O)c1cccn1C)C2 (stereo unspecified)	0
Cc1ccc(C2=NC3(CCN(CC(=O)NCc4ccc(Cl)cc4)CC3)NC2=O)cc1C	0
COc1ccc(C(=O)Nc2cc(C(F)(F)F)ccc2OCC2CCCO2)cc1OC (stereo unspecified)	0
O=C1CCc2cc(S(=O)(=O)Nc3cccc4c3CCCC4)cc3c2N1CC3	-114
CCc1cn[nH]c1C1CCN(Cc2ccccc2OCCO)CC1	0
Fc1cnc(N2CC[C@@H]3C[C@H](c4ccncn4)O[C@H]3C2)nc1	0
CC(=O)N1CCO[C@]2(CCC[C@H]2COCC(=O)N2CCCC2)C1	0
Cn1ccc(C(=O)NC2CCC23CCN(Cc2ccoc2)CC3)c1 (stereo unspecified)	0
CNC(=O)c1cc(Oc2ccc(NC(=O)Nc3ccc(Cl)c(C(F)(F)F)c3)cc2)ccn1	-80
CC(=O)N1CCOCC12CCN(Cc1csc(C)n1)CC2	0
COc1ccc(Cl)cc1Nc1nc(C)cc(C)c1C#N	-79
CCC(=O)N1C[C@H]2OC(=O)N(CCCc3ccc(OC)cc3)[C@H]2C1	0
O=C(/C=C\n1cnc(-c2cc(C(F)(F)F)cc(C(F)(F)F)c2)n1)NNc1cnccn1	0
Fc1ccc(C2Oc3ccc(Cl)cc3C3=C2C(c2ccccc2)n2ncnc2N3)cc1 (stereo unspecified)	0
O=C(C1CCCc2c1[nH]c1ccccc21)N1Cc2cnn(CCO)c2C1 (stereo unspecified)	0
CCOc1ccc(-c2nc3c(s2)CN(S(=O)(=O)Cc2ccccc2)CC3)cc1	0
SMILES	Tg IFNy HTS
CC(=O)N1CCCC1c1csc(Nc2cnccn2)n1 (stereo unspecified)	0
COc1ccc(C)cc1Nc1nc(-c2nnc(-c3ccc(Cl)cc3)o2)nc2ccccc12	0
CC(C)(C)c1ccc2[nH]c3c(c2c1)CCCC3=O	-84.5
Cc1ccc(-n2c(SCc3nc(-c4ccccc4Cl)oc3C)nc3c(=O)[nH]cnc32)cc1	0
COCC1CC2(CCN(Cc3nc(C)cs3)CC2)CO1 (stereo unspecified)	0
CC(C)NC(=O)N1CCC2(CC1)C(=O)NCCN2Cc1ccccc1	0
CC(C)(C(N)=O)c1ccc(-c2cc(N)nc3[nH]ccc23)cc1	0
C#C[C@]1(O)CC[C@@H]2C3[C@H](C)CC4=C(CCC(=O)C4)[C@H]3CC[C@@]21C (stereo partly specified)	0
Cc1cccc(-c2nc(Cn3c(=O)c4c(C)cc(C)nc4n(Cc4ccco4)c3=O)c(C)o2)c1	0
CCOc1ccccc1NC(=O)N1CCC2(CC1)NC(=O)c1cc(C)ccc1N2C	0
Cc1cccc(CN2CCN(Cc3cc4cc(F)ccc4n3C)CC2)c1	0
Cn1cc(CCC(=O)N2CCC(c3n[nH]c(=O)n3-c3ccccc3)CC2)cn1	0
Oc1cccc(Nc2ncnc3ccccc23)c1	0
CC1=CC[C@@H]2CN(C(=O)c3nc(=O)[nH]c4ccccc34)C[C@@H]2C1	0
CCOc1ccc(-c2nc3c(s2)CN(S(=O)(=O)c2ccc(F)cc2)CC3)cc1	0
Cc1ccc(-c2nc3c(s2)CN(S(=O)(=O)c2ccccc2C)CC3)cc1	-90
Nc1nc(CCC(=O)N2CCCC(N3CCC(CO)CC3)C2)cs1 (stereo unspecified)	0
O=C(O)CC(=O)C(=O)O	0
Cn1cc(C(CNC(=O)Nc2cccc(Br)c2)c2cccnc2)c2ccccc21 (stereo unspecified)	0
Cc1ncsc1CCN(C)c1nc(-c2cccnc2)nc2c1cnn2C	0
COCCN(C)C(=O)C1CC2(CO1)CN(Cc1ccc(OC)cc1)c1ccccc12 (stereo unspecified)	0
Cc1noc(C)c1CN1CCOc2c(O)cc(-c3cccc(Cl)c3)cc2C1	-73.5
CN(C)C(=O)n1c(C(=O)N2CCN(c3ccncc3)CC2)cc2c1c1ccccc1n2C	0
CNc1ncc(C(=O)NCC(c2ccc(Cl)cc2)N2CCOCC2)cn1 (stereo unspecified)	0
CCN1c2cc(C)ccc2-n2cccc2C12CCN(S(=O)(=O)c1cc(OC)ccc1OC)CC2	-102.7
Cn1cc(CNCC2CCN(c3ncc(C(=O)NO)cn3)CC2)c2ccccc21	-79

Screening data as filed in PubChem.
